Test results published in PubChem BioAssay (NCI).
The panel holds about 79,000 compounds, 15% with a hit somewhere; the sample as a whole holds those more often. Calls of active or inactive are those of the source. No stated cut-off is given here; in the data, active means growth inhibition above about 70%; inactive means the rest.

Experiment: NCI Yeast Anticancer Drug Screen. Data for the bub3 strain (AID 167)
Conditions: S. cerevisiae bub3 mutant strain, at 50.0 µM, hits give high values
Outline: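 Part of a panel of yeast mutants defective in DNA damage repair or cell cycle regulation. Each strain is grown with compound, and inhibition is calculated relative to solvent-treated cultures.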

Q: For `O=C1Nc2ncnc(Cl)c2Cc2ccccc21`, which growth inhibition is on record?
A: -6.15% (inactive)

Q: Which growth inhibition does the source give for `C/C(CC(=O)N1CCCCC1)=N\NC(N)=S` here?
A: 2.2% (inactive)

Q: For `COc1ccc(/C=C2/CCOC2=O)cc1`, which growth inhibition is on record?
A: -2.6% (inactive)

Q: Which growth inhibition does the source give for `Cn1c(C2CCc3cc(O)ccc3C2)cccc1=O` (centres undefined) here?
A: 14.7% (inactive)

Experiment: NCI Yeast Anticancer Drug Screen. Data for the mlh1 rad18 strain (AID 175)
Conditions: S. cerevisiae mlh1 rad18 strain growth inhibition; at 50.0 µM; hits give high values
Outline: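 Growth inhibition of the yeast strain was measured after compound exposure and expressed relative to vehicle-treated controls. The strain carries defined defects in DNA damage repair.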

Q: With `N#Cc1c(C#N)c(-c2cccc([N+](=O)[O-])c2)n(-c2ccccc2)c1N` as the compound, how does the growth inhibition read?
A: -16.5% (inactive)

Q: Which growth inhibition does the source give for `Nc1ncnc(N)c1NC(=O)CCCCc1ccccc1` here?
A: -5.9% (inactive)

Q: Which growth inhibition does the source give for `CC1=C2CC[C@@]3(C)C(=CCC3O)C2(C)CCC1=O` (some centres undefined) here?
A: -7.6% (inactive)

Q: For `O=C1c2ccccc2-c2nc3cc4ccccc4cc3nc21`, which growth inhibition is on record?
A: 74% (active)

Q: With `CCC(CC)C(=O)OCCOc1ccccc1` as the compound, how does the growth inhibition read?
A: -1.8% (inactive)

Q: Which growth inhibition does the source give for `CN1CCN(C(=O)Nc2ccc(N=Nc3ccccc3)cc2)CC1` here?
A: -6.25% (inactive)

Q: For `Cc1cc2c(cc1C)NS(=O)(=O)N2`, which growth inhibition is on record?
A: 7.35% (inactive)

Q: Which growth inhibition does the source give for `CC(C)/C=C\C(=O)CC(C)C` here?
A: 18.6% (inactive)

Q: For `CC(C)=NOC(=O)Nc1cccc2c1OCO2`, which growth inhibition is on record?
A: 4.25% (inactive)

Q: With `CC(C)NC(=O)Nc1cccc(Cl)c1` as the compound, how does the growth inhibition read?
A: -1% (inactive)

Q: Which growth inhibition does the source give for `CN=C(c1ccccc1)N(O)c1ccccc1` here?
A: 6.2% (inactive)

Q: Which growth inhibition does the source give for `C=CC(=O)NC1CCCCC1` here?
A: -22.4% (inactive)

Q: Which growth inhibition does the source give for `O=c1c2c(-c3ccccc3)c3ccccc3nc2cnn1-c1ccccc1` here?
A: -14.2% (inactive)

Q: With `CC(C)CN(CC(C)C)C(=O)C1CCCC[C@@H]1C(=O)O` (some centres undefined) as the compound, how does the growth inhibition read?
A: 22.4% (inactive)

Q: With `C=CCOC(=O)Nc1ccc(C)c(NC(=O)OCC=C)c1` as the compound, how does the growth inhibition read?
A: -33.1% (inactive)

Q: Which growth inhibition does the source give for `CCOP(=O)(OCC)C(Cc1ccc(OC)c(OC)c1)N=C(c1ccccc1)c1ccccc1` (centres undefined) here?
A: -7.9% (inactive)

Q: For `c1ccc(-c2ccccc2N=C2N=NN=N2)cc1`, which growth inhibition is on record?
A: 6.55% (inactive)

Q: Which growth inhibition does the source give for `S=C1c2cc(Cl)ccc2NC(=NC2CCCC2)C2CSCN12` (centres undefined) here?
A: 28.5% (inactive)

Q: For `CCOC(=O)/C(C#N)=C/Nc1c(C)n(C)n(-c2ccccc2)c1=O`, which growth inhibition is on record?
A: 13.6% (inactive)

Q: Which growth inhibition does the source give for `CC(=O)N/N=C/c1ccc([N+](=O)[O-])s1` here?
A: 45.5% (inactive)

Q: With `O=C(O)C(=O)Cc1ccc(Br)cc1[N+](=O)[O-]` as the compound, how does the growth inhibition read?
A: 12.2% (inactive)

Q: For `CC(C)C(=O)Nc1nc2c(ncn2C2OC(CO)C(O)C2O)c(=O)[nH]1` (centres undefined), which growth inhibition is on record?
A: -4.15% (inactive)

Q: Which growth inhibition does the source give for `CC(SC(=S)N1CCOCC1)C(=O)O` (centres undefined) here?
A: -7.6% (inactive)

Q: With `O=C(Nc1ccc([N+](=O)[O-])cc1)c1cc(N2CCOCC2)ccn1` as the compound, how does the growth inhibition read?
A: 25.6% (inactive)

Q: With `N#C/C(=C\c1ccccc1)c1cccc(Cl)c1` as the compound, how does the growth inhibition read?
A: -12.7% (inactive)

Q: Which growth inhibition does the source give for `Cc1ccc(S(=O)(=O)OC2CCCCCCCCCCC2=O)cc1` (centres undefined) here?
A: 6.3% (inactive)

Q: Which growth inhibition does the source give for `CCOC(=O)CN=NNc1ccccc1C(C)=O` here?
A: 38.4% (inactive)

Q: Which growth inhibition does the source give for `COc1ccc(NC(=S)NN=C(C)c2cccc(C(C)=NNC(=S)Nc3ccc(OC)cc3)n2)cc1` here?
A: 1.95% (inactive)

Q: Which growth inhibition does the source give for `O=P(c1ccccc1)(c1ccccc1)C(O)c1cccs1` (centres undefined) here?
A: 18.8% (inactive)

Q: For `CCOc1ncc(C(O)c2ccco2)c(OCC)n1` (centres undefined), which growth inhibition is on record?
A: -8% (inactive)

Q: With `N#C/C(=N/Nc1nc[nH]c1C(N)=O)C(=O)Nc1ccccc1` as the compound, how does the growth inhibition read?
A: 26.1% (inactive)

Q: Which growth inhibition does the source give for `CSC(SC)=C(C(=O)c1ccc(Cl)cc1)n1c(=O)sc2cc(Br)ccc21` here?
A: -20.4% (inactive)

Q: Which growth inhibition does the source give for `O=C(Nc1nc2ncn(CCI)c2c(=O)[nH]1)c1ccccc1` here?
A: -14.3% (inactive)

Q: Which growth inhibition does the source give for `O=C(C[n+]1cccc(Cl)c1)c1cccc([N+](=O)[O-])c1` here?
A: -5% (inactive)

Q: With `NC(=O)COc1c(Br)cc(Br)cc1Br` as the compound, how does the growth inhibition read?
A: -25.4% (inactive)

Q: With `Cc1cc(C)cc(C(=O)OC2CCCC2)c1` as the compound, how does the growth inhibition read?
A: 22.9% (inactive)

Q: With `O=C1Nc2ncnc(Cl)c2Cc2ccccc21` as the compound, how does the growth inhibition read?
A: -12.1% (inactive)

Q: Which growth inhibition does the source give for `C/C(CC(=O)N1CCCCC1)=N\NC(N)=S` here?
A: -18.2% (inactive)

Q: With `COc1ccc(/C=C2/CCOC2=O)cc1` as the compound, how does the growth inhibition read?
A: 28.8% (inactive)

Q: Which growth inhibition does the source give for `Cn1c(C2CCc3cc(O)ccc3C2)cccc1=O` (centres undefined) here?
A: -4.35% (inactive)
